A short description of this test: NCI Yeast Anticancer Drug Screen. Data for the rad50EPP+ strain (AID 151).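 Note: 0% = growth of vehicle-treated control cultures.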 The conditions noted are these: S. cerevisiae rad50 mutant strain, stronger effect = higher value. How it is done:
Growth inhibition of yeast strains with defined genetic alterations is measured as a screen for potential anti-cancer activity. Selected strains with alterations in DNA damage repair or cell cycle control were exposed to compounds and growth inhibition was measured relative to vehicle treated controls. The strain used in this assay is rad50EPP+

The panel holds about 79,000 compounds, 15% with a hit somewhere; the sample as a whole holds those more often. Unmarked numbers belong to inactive results. Activity calls are given as the source filed them. Cut-off read from the data, not from the text of the source: active = growth inhibition above about 70%; inactive = the rest.

Take `CC(C)OC(=O)NNc1cc(Cl)ccc1Cl`: the growth inhibition was 20% (at 1.2 µM); 27% (at 3.7 µM); 60% (at 11.0 µM); 72% (active) (at 33.0 µM); 88% (active) (at 100.0 µM).

Turning to `C/C(=N/NC(=S)Nc1ccccc1C)c1ccccn1`, the growth inhibition was 3% (at 1.2 µM); 6% (at 3.7 µM); 13% (at 11.0 µM); 14% (at 33.0 µM); 4% (at 100.0 µM).

Consider `O=[N+]([O-])c1cccc2nc3ccccc3c(NCCCN3CCCCC3)c12`, for which the growth inhibition was 83% (active) (at 1.2 µM); 96% (active) (at 3.7 µM); 98% (active) (at 11.0 µM); 98% (active) (at 33.0 µM); 99% (active) (at 100.0 µM).

For `COC(=O)C(Cc1c[nH]c2ccccc12)N1CN(C)c2ccccc2C1=O` (stereo not given), the growth inhibition by setting is: (at 1.2 µM) 9%; (at 3.7 µM) 0%; (at 11.0 µM) -3%; (at 33.0 µM) 1%; (at 100.0 µM) 16%.

On to `COc1ccc2nc3cccc([N+](=O)[O-])c3c(NCCNCCO)c2c1`, for which the growth inhibition (at 1.2 µM) is 2%; the growth inhibition (at 3.7 µM) was 18%; the growth inhibition (at 11.0 µM) is 61%; the growth inhibition (at 33.0 µM) was 92% (active); the growth inhibition (at 100.0 µM) was 96% (active).

Regarding `CN(CCOc1ccc(Cl)cc1)CCOc1ccc(Cl)cc1`, the growth inhibition was 4% (at 1.2 µM); 7% (at 3.7 µM); 7% (at 11.0 µM); 3% (at 33.0 µM); 56% (at 100.0 µM).

As for `Cc1cccc2c(NCCCN(C)C)c3c([N+](=O)[O-])ccc(C)c3nc12`, the growth inhibition runs as follows: (at 1.2 µM) 29%; (at 3.7 µM) 55%; (at 11.0 µM) 85% (active); (at 33.0 µM) 94% (active); (at 100.0 µM) 95% (active).

Regarding `CCCCCCCCN1COCC(COc2ccccc2C)OC1` (stereo not given), the growth inhibition (at 1.2 µM) is -7%; the growth inhibition (at 3.7 µM) is -4%; the growth inhibition (at 11.0 µM) is -2%; the growth inhibition (at 33.0 µM) is 11%; the growth inhibition (at 100.0 µM) is 18%.

These data come from PubChem BioAssay (NCI).
